# NALP3 yeast inh: inhibitors of NALP3 inflammasome in yeast. 0.39% of 330,000 active. Yeast reconstituted NLRP3/ASC/caspase-1, beta-gal luminescence, 24 h. inhibition, % at 10 µM. AID 2825;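 active means inhibition of 50% or more; inactive means inhibition below 50%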;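 further: plate controls were induced DMSO wells for no effect and uninduced yeast grown without galactose for full effect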
# TIM10 inh: TIM10 yeast growth inhibition | AID 463195 | S. cerevisiae TIM10 strain growth, BacTiter-Glo luminescence, 24 h | inhibition, % at 10 µM | 1.4% of 330,000 active;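 active means inhibition of 40% or more at the single tested concentration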;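 further: wild-type TIM10 isogenic control strain grown at permissive 25 °C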
# NALP1 inh: NALP1 inhibition; S. cerevisiae NALP1/ASC/caspase-1 growth, X-gal OD620, 72 h; inhibition, % at 10 µM; 0.61% of 280,000 active; in the data active means inhibition mostly above about 24%, no sharp cut-off; inactive means mostly below about 32%
# V-ATPase pH: alters yeast V-ATPase proton transport | response, % at 10 µM | 0.37% of 350,000 active | S. cerevisiae, pHLuorin cytosolic pH fluorescence | AID 504577; in the data active means response mostly above about 7.3%, no sharp cut-off; inactive means mostly below about 5.4%; further: actives read high
# tim10-1 inh: tim10-1 yeast growth inhibition. S. cerevisiae tim10-1 ts strain growth, BacTiter-Glo, 24 h. inhibition, % at 20 µM. 2.2% of 330,000 active. AID 463190;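 active means inhibition of at least 40%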;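 further: mutant grown at 25 °C; 0% = DMSO wells with yeast and 100% = wells holding no yeast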
# tim23-1 inh: inhibits growth of tim23-1 mutant yeast; 1.3% of 330,000 active; inhibition, % at 20 µM; S. cerevisiae tim23-1 growth, BacTiter-Glo luminescence, 24 h;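 active means growth inhibition of the mutant yeast at or above 50%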;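 further: temperature-sensitive mutant grown at 25 °C; plate controls were DMSO-treated mutant yeast for no effect and medium wells lacking yeast for full effect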
# V-ATPase pH SP: yeast V-ATPase proton transport regulation; shares compounds with V-ATPase pH; S. cerevisiae pHLuorin cytosolic pH; response, % at 10 µM; 2% of 980 active; in the data active means response above about 24%;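 further: plate controls were vehicle wells for no effect and positive control wells for full effect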
# Starred values were filed as active, the others as inactive; nt = not tested or not shown. In the library only some 4.2% were active in any assay of this set; here they are far more common.
SMILES,NALP3 yeast inh,TIM10 inh,NALP1 inh,V-ATPase pH,tim10-1 inh,tim23-1 inh,V-ATPase pH SP
Cn1nnnc1Sc1c(Cl)cccc1[N+](=O)[O-],-3.0,6.0,35.1,7.8*,1.3,-6.3,2.7
CN1CCN(c2nc3c(c(=O)[nH]c(=O)n3C)n2Cc2ccc(Cl)cc2)CC1,14.5,3.1,0.6,4.8,-6.9,6.1,nt
O=C(Nc1ccc([N+](=O)[O-])cc1)c1ccccc1F,9.7,-21.9,10.4,15.5*,18.9,19.4,2.4
CC(C)(C)n1ncc2c(=O)n(Cc3cccc(Cl)c3)cnc21,1.1,12.9,-9.2,1.6,21.6,48.9,nt
O=[N+]([O-])c1ccc2c(c1)C(O)n1nc(-c3ccc(Cl)cc3Cl)nc1S2 (stereo not drawn),9.4,-10.8,-2.0,7.3*,-14.3,-13.0,-0.7
CN1CCN(CCCC(=O)c2ccc(F)cc2)CC1,7.6,-3.5,8.0,3.9,6.9,8.1,0.3
C/C(CC(=O)Nc1ccc2c(c1)OCCO2)=N\NC(=O)C(=O)Nc1ccccc1C,5.0,3.2,4.2,-2.0,8.9,11.7,nt
CCC/C=C1/CCCOC(C(=O)NCc2ccccc2)(C(F)(F)F)C1 (stereo not drawn),29.0,1.1,nt,-2.0,13.9,14.6,nt
O=C(NC(Cc1ccccc1)C(=O)N1CCN(c2ccccn2)CC1)c1ccco1 (stereo not drawn),7.9,-8.7,1.7,12.2*,1.1,21.3,-1.8
Cc1cc(C)c(NC(=O)CSc2ccc(-c3ccccn3)nn2)c(C)c1,0.4,-1.1,16.9,11.4*,25.0,22.7,0.4
CCCOc1ccc(CNC(=O)C2CCN(C(=O)N3CCOc4ccccc43)CC2)cc1,20.8,-0.8,-15.4,-2.5,12.4,18.4,nt
O=C(CNC(=O)c1ccc(Br)o1)NCc1ccc(F)cc1,-5.6,5.0,-62.4,-5.6,-10.2,-2.8,nt
Nc1c(C(=O)O)sc2nc(-c3ccccc3)c3c(c12)CCCC3,14.8,31.4,17.9,-1.4,24.8,42.0,nt
CC1=C(C(=O)Nc2ccccc2)C(c2cccc([N+](=O)[O-])c2)Nc2nc3ccccc3n21 (stereo not drawn),23.3,13.2,4.2,17.4*,-2.9,7.5,1.1
CC(OC(=O)CCN=C1NS(=O)(=O)c2ccccc21)C(=O)Nc1ccc(F)c(F)c1F (stereo not drawn),14.8,5.6,nt,-0.8,-3.4,1.8,nt
COCCCn1c(C(=O)NCCN2CCOCC2)cc2c(=O)n3cccc(C)c3nc21,1.8,6.5,17.7,8.2*,12.0,3.2,7.0
COc1cccc(/C=N/n2c(CO)nc3ccccc32)c1OC,5.3,1.3,9.7,-0.2,34.2,12.8,nt
COc1ccc(C(=O)N/N=C(\CCC(=O)O)c2ccc(C(C)(C)C)cc2)cc1OC,9.2,7.9,17.6,-1.9,0.1,8.8,nt
COc1ccc(CCCC(=O)N/N=C\c2cccs2)cc1,7.2,-4.3,11.2,8.6*,-7.2,13.7,-1.1
O=C(Sc1nnc(-c2ccccc2)o1)N1c2ccccc2Sc2ccccc21,31.6,18.3,2.7,-1.4,24.6,45.4,-2.4
CCC(C)(C)C1CCC(=NNC(=S)Nc2ccccc2)CC1 (stereo not drawn),29.4,28.0,-2.3,-1.1,25.2,36.8,nt
O=C(Oc1ccccc1Cl)c1ccccc1,nt,nt,nt,12.7*,nt,nt,4.1
COc1ccccc1NC(=O)N1CCCC1C(=O)NCc1ccccc1Cl (stereo not drawn),10.7,8.2,-3.9,-4.2,7.2,5.8,nt
Cc1ccc(/C=C/C(=O)OCC(=O)NC(C)C)o1,-10.6,-3.9,22.8,2.0,9.9,3.5,nt
O=C(CCn1ccnc1)Nc1cc(Cl)ccc1O,-16.3,11.7,14.2,-6.1,10.8,11.0,nt
COc1ccc(S(=O)(=O)NCc2cc(-c3ccccc3Cl)no2)cc1,10.4,17.9,-12.7,-2.2,30.4,24.6,nt
Clc1ccccc1OCCCOc1cccc2cccnc12,37.2,12.8,6.5,11.8*,13.5,36.2,19.6
COC(=O)c1cnc(SCc2ccc(Cl)cc2)n1C,28.8,-6.4,19.2,6.3*,-1.8,-11.2,1.5
CCOC(=O)c1sc(NC(=O)C(C)(C)C)cc1C,27.0,31.2,35.7,-4.5,34.0,32.9,nt

# High-throughput results from PubChem.
